Screens (PubChem BioAssay)
Compounds with a hit are over-represented: about 7.1% of the library has one in this group of screens.
ELG1 genotox = induces genotoxicity in HEK293T cells with luciferase-tagged ELG1; hit rate 1.3% among 330,000; AID 504466; HEK293T ELG1-luciferase reporter, luminescence, 16 h; Potency, µM (top dose mostly 46 µM), for the others: at the top dose activity change, positive = activation, hits mostly activators; also: % of control where 0% means no effect; nearly all actives have a fitted effect of over 60% in size
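HEK293T cells expressing luciferase-tagged ELG1 were treated with compound or DMSO for 16 hr at 37°C. Luciferase activity was then read after 30 min with ONE-Glo at room temperature; rising signal flags genetic stress.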
MCF10A rerep = DNA re-replication induction in MCF 10a cells; MCF 10A DNA re-replication, Hoechst nuclear intensity, 48 h; hit rate 2.9% among 350,000; Potency, µM (titrated, usually from 46.1 µM), without a hit: at the highest dose activity, positive = re-replication, most hits filed as activators; AID 624296; also: % of control where 0% means no effect; nearly all actives have a fitted effect of over 50% in size
ELG1 repair inh = blocks ELG1-dependent DNA repair in HEK293T cells; hit rate 2.3% among 330,000; AID 504467; HEK293T ELG1-luciferase reporter, luminescence, 16 h; DNA damage induced by 5-fluorouridine; Potency, µM (series often up to 46.1 µM), without a hit: top-dose activity change, negative = inhibition, most hits filed as inhibitors; also: % is scaled to controls: 0 for no effect and ±100 for the full control effect; nearly all actives have a fitted effect of over 55% in size
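HEK293T cells expressing luciferase-tagged ELG1 (2,000/well) received 5-Fluorouridine plus compound or DMSO for 16 hr at 37 °C. Luciferase was read by ONE-Glo luminescence after 30 min at room temperature.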
SW480 rereplic = inducers of DNA re-replication in SW480 colon cancer cells; SW480 DNA re-replication, Hoechst DNA content imaging, 48 h; Potency, µM (highest dose often 46.1 µM), for the others: at the top dose re-replication activation, hits mostly activators; hit rate 1.8% among 340,000; AID 624297; also: % of control where 0% means no effect; nearly all actives have a fitted effect of over 55% in size
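250 cells/well; 23 nL cpd via pin tool; 48 hr, 37 C, 5% CO2; Hoechst 40 min; imager read of total nuclear intensity, ex 405/em 500-530 nm.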
p53 reactivation = restores transcriptional activity of mutant p53; H1299 p53-A138V BP100-luciferase reporter, luminescence, 24 h; Potency, µM (highest dose often 92.2 µM), for the others: at the top dose activity change, positive = activation, usual class: activators; hit rate 0.063% among 320,000; AID 504706; also: % of control where 0% means no effect; nearly all actives have a fitted effect of over 45% in size
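p53-null H1299 cells stably carrying temperature-sensitive p53-A138V and a BP100-luciferase reporter were pinned with compounds (4-point, 1:5 series) and held 24 hrs at 37 deg C. Luminescence was read 10 min after detection reagent.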
A-T KAP1 phos = candidate therapy for ataxia-telangiectasia; F2112 A-T fibroblasts, KAP-1 phosphorylation AlphaLISA; neocarzinostatin DNA damage 30 min before lysis; Potency, µM (series often up to 57.5 µM), inactives show top-dose activation, actives largely listed as activators; hit rate 0.19% among 320,000; AID 485349; also: % of control where 0% means no effect; nearly all actives have a fitted effect of over 45% in size
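hTERT-immortalized A-T patient fibroblasts (F2112), 500 cells/well in OPTI-MEM, 1% FBS, got compounds for 60 min, then NCS for 30 min at 37C. Lysates were then assayed for phospho-KAP-1 by AlphaLISA (anti-pKAP1 donor, anti-KAP1 acceptor beads), 6 hr at 25C.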
Starred values were filed as active, the others as inactive; [ ] = remark or other dose. Calls follow the shape of the dose curve; as a rule, active = well fitted curve in the direction sought with a large enough effect; inconclusive = small, poorly fitted or top-dose-only effect, or another doubt; inactive = no such curve, though single readings can be large; an effect the other way counts as inactive or inconclusive. Potency is read from the fitted curve at half-maximal effect.

Screening Cc1cccc(NNC(=O)C(=O)NNc2cccc(C)c2)c1 returned ELG1 genotox 6.2%, MCF10A rerep 6.51µM*, ELG1 repair inh 6.51µM*, SW480 rereplic -7.0%, p53 reactivation -6.6% and A-T KAP1 phos 1.6%.
CCc1sc(C(=O)N2CCN(C(=O)c3ccccc3)CC2)cc1C was read as ELG1 genotox -0.2%, MCF10A rerep 14.6%, ELG1 repair inh -1.2%, SW480 rereplic -24.4%, p53 reactivation -1.5% and A-T KAP1 phos -9.1%.
O=C1/C(=C\c2ccc3c(c2)OCO3)CCC/C1=C/c1ccc2c(c1)OCO2 was read as ELG1 genotox 0.8%, MCF10A rerep 11.6µM*, ELG1 repair inh 7.7%, SW480 rereplic -2.3%, p53 reactivation inconclusive and A-T KAP1 phos 6.3%.
For Cc1cccc(N=C2NN=C(c3c(C)[nH]c4ccccc34)CS2)c1 the results were ELG1 genotox -4.7%, MCF10A rerep 14.6µM*, ELG1 repair inh inconclusive, SW480 rereplic inconclusive, p53 reactivation -1.9% and A-T KAP1 phos -9.8%.
`CC(=O)N1CCN(C(=O)c2cccc(S(=O)(=O)Nc3c(C)n(C)n(-c4ccccc4)c3=O)c2)CC1` gave ELG1 genotox 0.4%, MCF10A rerep 0.3%, ELG1 repair inh 24.9%, SW480 rereplic -1.6%, p53 reactivation -0.6% and A-T KAP1 phos 15.3%.
For Brc1ccc(-c2csc(-c3c[nH]c4ccccc34)n2)cc1 the results were ELG1 genotox 10.2%, MCF10A rerep inconclusive, ELG1 repair inh inconclusive, SW480 rereplic 1.7%, p53 reactivation 44.7µM* and A-T KAP1 phos -4.4%.
For CCC(CO)Oc1cc(NCc2ccc(F)cc2)c2ncn(C(C)C)c2c1 (stereo unspecified) the results were ELG1 genotox -1.5%, MCF10A rerep 23.1µM*, ELG1 repair inh inconclusive, SW480 rereplic inconclusive, p53 reactivation -9.2% and A-T KAP1 phos 5.4%.
`CC(C)CN1CCN(Cc2cnc(-c3ccc(Cl)cc3)nc2)CC1CCO` (stereo unspecified) gave ELG1 genotox 15.7%, MCF10A rerep 16.1%, ELG1 repair inh -11.2%, SW480 rereplic 29.5%, p53 reactivation 8.4% and A-T KAP1 phos -3.6%.
For Cc1cc(NC(=O)c2ccccc2)ccc1NC(=O)Cc1ccccc1 the results were ELG1 genotox 4.4%, MCF10A rerep -2.6%, ELG1 repair inh -21.4%, SW480 rereplic -5.1% and A-T KAP1 phos -7.5%.
For Cc1nnsc1C(=O)NNc1c(Cl)cccc1Cl the results were ELG1 genotox -1.8%, MCF10A rerep 7.7%, ELG1 repair inh 2.5%, SW480 rereplic -11.5%, p53 reactivation -4.2% and A-T KAP1 phos 2.6%.
`COc1cc(OC)cc(C(=O)NCCNc2nc3cc(C)cc(C)c3cc2C#N)c1` gave ELG1 genotox -7.8%, MCF10A rerep 16.4µM*, ELG1 repair inh 16.4µM*, SW480 rereplic inconclusive, p53 reactivation -2.5% and A-T KAP1 phos 11.0%.
For CCOC(=O)c1ccccc1NC(=S)N1CCN(C(=O)c2ccco2)CC1 the results were ELG1 genotox -1.7%, MCF10A rerep 24.7%, ELG1 repair inh inconclusive, SW480 rereplic -1.0%, p53 reactivation 1.2% and A-T KAP1 phos -1.6%.
`COc1ccc(/C=C(/NC(=O)c2ccccc2)c2nc3ccc(Cl)cc3[nH]2)cc1OC` gave ELG1 genotox -13.4%, MCF10A rerep inconclusive, ELG1 repair inh inconclusive, SW480 rereplic -1.4%, p53 reactivation -8.8% and A-T KAP1 phos 1.2%.
`CCOc1ccccc1C(=O)N[C@H](C(=O)OCc1cc([N+](=O)[O-])cc2c1OCOC2)C(C)C` gave ELG1 genotox -3.4%, MCF10A rerep 19.0%, ELG1 repair inh 20.6µM*, SW480 rereplic 22.3%, p53 reactivation 10.4% and A-T KAP1 phos -10.8%.
Screening CCOc1ccccc1-c1cc(C(=O)N/N=C/c2cccnc2)c2ccccc2n1 returned MCF10A rerep 16.5% and SW480 rereplic 4.5%.
`CC1CCN(S(=O)(=O)c2ccc(C(=O)N3CCCC(C(F)(F)F)C3)cc2)CC1` (stereo unspecified) gave ELG1 genotox -5.1%, MCF10A rerep -5.0%, ELG1 repair inh -13.9%, SW480 rereplic inconclusive, p53 reactivation 2.0% and A-T KAP1 phos 15.4%.
Screening Cc1cc(/C(N)=N/OC(=O)c2cccc(Cl)c2)no1 returned ELG1 genotox inconclusive, MCF10A rerep -0.2%, ELG1 repair inh inconclusive, SW480 rereplic -4.0%, p53 reactivation 8.9% and A-T KAP1 phos 10.3%.
O=C(NNc1ccccc1)C(CCO)C(=O)NNc1ccccc1 was read as ELG1 genotox 7.6%, MCF10A rerep 11.6µM*, ELG1 repair inh inconclusive, SW480 rereplic inconclusive, p53 reactivation -0.2% and A-T KAP1 phos -0.2%.
For CC(=O)Nc1ccc(Nc2ccccc2)cc1 the results were ELG1 genotox 6.6%, MCF10A rerep -2.8%, ELG1 repair inh inconclusive, SW480 rereplic -0.3%, p53 reactivation 16.4% and A-T KAP1 phos 4.3%.
Screening Cc1ccc(-c2cc3nc(C)cc(NCc4ccco4)n3n2)cc1 returned ELG1 genotox 4.11µM*, MCF10A rerep 5.17µM*, ELG1 repair inh inconclusive, SW480 rereplic inconclusive, p53 reactivation inconclusive and A-T KAP1 phos 11.8%.
CC(C)C(C)NC(=O)COc1ccc(S(=O)(=O)N2CCOCC2)cc1Cl (stereo unspecified) was read as ELG1 genotox -4.6%, MCF10A rerep 0.581µM*, ELG1 repair inh 20.5%, SW480 rereplic inconclusive, p53 reactivation -2.7% and A-T KAP1 phos 6.9%.
Screening O=C(N/N=C/c1ccc(F)cc1)c1cc(-c2ccccn2)nc2ccccc12 returned ELG1 genotox 2.2%, MCF10A rerep inconclusive, ELG1 repair inh -0.3%, SW480 rereplic -1.1%, p53 reactivation -6.3% and A-T KAP1 phos 0.1%.
For O=C(NNC(=O)c1ccccc1F)c1ccc(NS(=O)(=O)c2ccc(F)cc2)cc1 the results were ELG1 genotox 1.1%, MCF10A rerep 0.7%, ELG1 repair inh 4.3%, SW480 rereplic -1.8%, p53 reactivation -3.1% and A-T KAP1 phos -2.7%.
For CCC(C)C(=O)OC1CC(O)C=C2C=CC(C)C(CCC(O)CC(O)CC(=O)O)C21 (stereo unspecified) the results were MCF10A rerep 16.5% and SW480 rereplic 8.6%.
O=C(COC(=O)c1cccc(S(=O)(=O)N2CCCC2)c1)Nc1ccccc1C(F)(F)F was read as ELG1 genotox 2.0%, MCF10A rerep 6.4%, ELG1 repair inh 9.1%, SW480 rereplic 4.61µM*, p53 reactivation 2.4% and A-T KAP1 phos 7.7%.
